Results filed as inconclusive are left out. The source made the active and inactive calls. Unless noted, calls come from the whole dose curve; as a rule, active = well fitted curve in the direction sought with a large enough effect in the repeat runs; inconclusive = weak or mixed curves; inactive = no such curve, though single readings can be large; an effect the other way counts as inactive or inconclusive.
Key:
[1] = qHTS assay to identify small molecule agonists of the peroxisome proliferator-activated receptor delta (PPARd) signaling pathway - cell viability counter screen (AID 743211); note: nearly all actives have a fitted effect of over 55% in size
Summary of the method: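 In the same wells used for beta-lactamase reporter measurement, cytotoxicity is scored by CellTiter-Glo. HEK293H PPARd-bla cells receive compound for 17 h at 37C following a 5 h settling period.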

[2] = biological target: Peroxisome proliferator-activated receptor delta (Homo sapiens) (UniProt Q03181); assay: qHTS assay to identify small molecule agonists of the peroxisome proliferator-activated receptor delta (PPARd) signaling pathway (AID 743212; calls by dose curve;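 note: HEK293H cells with PPARd UAS beta-lactamase reporter GeneBLAzer system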)
Summary of the method: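 Beta-lactamase reporter read by fluorescence (LiveBLAzer B/G FRET, 2 h, room temperature). Test agents, in DMSO, incubated at 37 C with PPARd-bla HEK293H cells.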

[3] = qHTS assay to identify small molecule antagonists of the peroxisome proliferator-activated receptor delta (PPARd) signaling pathway - cell viability counter screen (AID 743213); note: nearly all actives have a fitted effect of over 50% in size
Summary of the method: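 HEK293H PPARd UAS-bla cells, 5 h pre-incubation, compound + L165041 300 nM final, 17 h 37 C; B/G FRET substrate 2 h RT; then CellTiter-Glo 30 min RT, luminescence.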

[4] = biological target: Peroxisome proliferator-activated receptor delta (Homo sapiens) (UniProt Q03181); assay: qHTS assay to identify small molecule antagonists of the peroxisome proliferator-activated receptor delta (PPARd) signaling pathway (AID 743215; active = well fitted inhibition curve with a large enough effect in the signal ratio in the repeat runs, not every such curve was filed as active; the % refers to the signal ratio;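 note: cells stimulated with agonist L165041 at 300 nM final during compound exposure; series mostly up to about 62 µM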)
Summary of the method: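 Plated HEK293H PPARd-bla cells rested 5 h at 37 C and 5% CO2. Compound, then agonist L165041 at 300 nM final, was added; 17 h at 37 C followed. Substrate loading, 2 h room temperature, fluorescence measured.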

[5] = qHTS assay to identify small molecule antagonists of the farnesoid-X-receptor (FXR) signaling pathway - cell viability counter screen (AID 743221; active = well fitted cell-killing curve with a large enough effect in the repeat runs, not every such curve was filed as active; note: nearly all actives have a fitted effect of over 50% in size)
Summary of the method: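 Here viability was scored by luminescence after CellTiter-Glo addition to wells already read for beta-lactamase. Prior treatment: compound plus CDCA (50 uM final), 16 h, 37 C, HEK 293T FXR-bla cells.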

[6] = biological target: Vitamin D3 receptor (Homo sapiens) (UniProt P11473); assay: qHTS assay to identify small molecule agonists of the vitamin D receptor (VDR) signaling pathway (AID 743222; calls by dose curve)
Summary of the method: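 Fluorescence from cleaved LiveBLAzer B/G FRET substrate served as readout. VDR-bla cells had been treated 16 h at 37C with test compounds in DMSO, following a 4 h settling period, and substrate was loaded for 2 h at RT.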

[7] = biological target: Vitamin D3 receptor (Homo sapiens) (UniProt P11473); assay: qHTS assay to identify small molecule antagonists of the vitamin D receptor (VDR) signaling pathway (AID 743223; active = well fitted inhibition curve with a large enough effect in the signal ratio in the repeat runs, not every such curve was filed as active; the % refers to the signal ratio)
Summary of the method: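 Inhibition of agonist-driven VDR signalling is scored in VDR-bla cells: 3 nM final 1alpha,25-dihydroxyvitamin D3 plus compound, 16 h at 37C, then beta-lactamase detection by FRET substrate fluorescence after 2 h.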

[8] = qHTS assay to identify small molecule antagonists of the vitamin D receptor (VDR) signaling pathway - cell viability counter screen (AID 743225); note: nearly all actives have a fitted effect of over 50% in size
Summary of the method: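 Compounds were pinned onto VDR-bla HEK 293T cells together with 1-alpha,25-dihydroxyvitamin D3 at 3 nM final. After 16 h at 37C and 5% CO2 plus the reporter readout, cell viability was measured by CellTiter-Glo luminescence (30 min, room temperature).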

[9] = qHTS assay to identify small molecule agonists of the NFkB signaling pathway (AID 1159509; active = well fitted curve in the direction sought with a large enough effect in the signal ratio in the repeat runs, not every such curve was filed as active; the % refers to the signal ratio; note: series mostly up to about 61 µM)
Summary of the method: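 Beta-lactamase reporter assay run in quantitative high-throughput format on an NF-kB-responsive ME-180 line, with 5 hr compound treatment and a FRET-based blue/green fluorescence readout.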

[10] = qHTS assay to identify small molecule agonists of the endoplasmic reticulum stress response signaling pathway (AID 1159516; active = well fitted activation curve with a large enough effect in the signal ratio in the repeat runs, not every such curve was filed as active; the % refers to the signal ratio)
Summary of the method: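 Using a HeLa line with an ESRE-driven beta-lactamase gene, agonist activity was measured by FRET substrate fluorescence (460 and 530 nm emission) after cells were treated with compounds for 5 hr at 37 C and 5% CO2.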

[11] = qHTS assay to identify small molecule agonists of the endoplasmic reticulum stress response signaling pathway - cell viability counter screen (AID 1159517; calls by dose curve;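 note: HeLa cells carrying an ER stress response element beta-lactamase reporter; series mostly up to about 61 µM; nearly all actives have a fitted effect of over 50% in size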)
Summary of the method: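 Cytotoxicity of test compounds toward ESRE-bla HeLa cells was assessed after 5 hr exposure. The luminescent CellTiter-Glo signal was measured 30 min after reagent addition.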

[12] = qHTS assay to identify small molecule antagonists of the retinoid-related orphan receptor gamma (ROR-gamma) signaling pathway - cell viability counter screen (AID 1159520); note: nearly all actives have a fitted effect of over 50% in size
Summary of the method: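 Tet-on ROR gamma CHO cells (1,000/well) were plated 4 hr, given compounds in DMSO for 2 hr at 37 C, then induced with 1 uM final doxycycline for 16 hr. Viability was read as ATP by CellTiter-Glo luminescence after 30 min.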

[13] = biological target: Nuclear receptor ROR-gamma (Homo sapiens) (UniProt P51449); assay: qHTS assay to identify small molecule antagonists of the retinoid-related orphan receptor gamma (ROR-gamma) signaling pathway (AID 1159521)
Summary of the method: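 Test compounds were applied to Tet-on RORγ CHO cells 2 h ahead of doxycycline hyclate (1 uM final). Luciferase reporter activity was quantified by luminescence after 16 h at 37 C and 5% CO2.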

[14] = qHTS assay to identify small molecule agonists of the AP-1 signaling pathway - cell viability counter screen (AID 1159525; calls by dose curve; note: nearly all actives have a fitted effect of over 55% in size)
Summary of the method: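 Each titration point was normalised to DMSO and tetra n-octyl ammonium bromide controls. The read was Cell Titer Glo luminescence after 30 min at RT, following 5 h compound exposure of ME-180 AP-1-bla cells at 37 °C.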

[15] = qHTS assay to identify small molecule agonists of the AP-1 signaling pathway (AID 1159526; calls by dose curve)
[16] = biological target: Bile acid receptor (Homo sapiens) (UniProt Q96RI1); assay: qHTS assay to identify small molecule antagonists of the farnesoid-X-receptor (FXR) signaling pathway (AID 743217; active = well fitted inhibition curve with a large enough effect in the signal ratio in the repeat runs, not every such curve was filed as active; the % refers to the signal ratio)
Summary of the method: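 Screen of the Tox21 10K library in quantitative HTS format using FXR-UAS-bla HEK 293T reporter cells. Agonist chenodeoxycholic acid, 50 uM final, added with compounds; 16 h incubation at 37 °C; beta-lactamase FRET fluorescence measured.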

[17] = qHTS assay to identify small molecule agonists of the farnesoid-X-receptor (FXR) signaling pathway - cell viability counter screen (AID 743218); note: nearly all actives have a fitted effect of over 45% in size
Summary of the method: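 Viability of FXR-bla HEK 293T cells is measured by ATP-based CellTiter-Glo luminescence following 16 h compound treatment at 37 C and a prior 2 h room-temperature beta-lactamase substrate step.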

[18] = biological target: Bile acid receptor (Homo sapiens) (UniProt Q96RI1); assay: qHTS assay to identify small molecule agonists of the farnesoid-X-receptor (FXR) signaling pathway (AID 743220; active = well fitted activation curve with a large enough effect in the signal ratio in the repeat runs, not every such curve was filed as active; the % refers to the signal ratio)
Summary of the method: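 FXR-UAS-bla HEK 293T cells carrying a UAS-driven beta-lactamase reporter were plated for 5 h at 37C/5% CO2, then exposed to DMSO-dissolved Tox21 10K compounds for 16 h at 37C. A LiveBLAzer B/G FRET substrate was loaded for 2 h at room temperature before fluorescence reading.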

[19] = qHTS assay to identify small molecule agonists of the vitamin D receptor (VDR) signaling pathway - cell viability counter screen (AID 743224)
Summary of the method: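 Compounds were pin-transferred onto VDR-bla cells plated 4 h earlier; following 16 h incubation at 37C, cell viability was quantified by CellTiter-Glo luminescence after 30 min at room temperature.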

Measured: Potency

Bile acid receptor (Homo sapiens), sequence (Q96RI1 whole entry, looked up): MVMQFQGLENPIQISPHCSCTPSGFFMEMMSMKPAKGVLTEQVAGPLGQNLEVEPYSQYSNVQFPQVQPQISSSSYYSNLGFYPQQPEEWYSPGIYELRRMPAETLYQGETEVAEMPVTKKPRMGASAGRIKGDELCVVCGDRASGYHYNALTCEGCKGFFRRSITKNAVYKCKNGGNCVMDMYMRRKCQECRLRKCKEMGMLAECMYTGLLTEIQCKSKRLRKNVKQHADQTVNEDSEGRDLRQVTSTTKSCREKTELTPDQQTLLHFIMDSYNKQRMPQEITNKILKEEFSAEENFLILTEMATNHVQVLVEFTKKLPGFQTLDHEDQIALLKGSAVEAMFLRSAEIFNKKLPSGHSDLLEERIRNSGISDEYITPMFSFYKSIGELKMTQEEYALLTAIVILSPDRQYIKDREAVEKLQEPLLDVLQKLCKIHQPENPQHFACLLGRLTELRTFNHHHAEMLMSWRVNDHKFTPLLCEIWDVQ
Peroxisome proliferator-activated receptor delta (Homo sapiens), sequence (Q03181 whole entry, looked up): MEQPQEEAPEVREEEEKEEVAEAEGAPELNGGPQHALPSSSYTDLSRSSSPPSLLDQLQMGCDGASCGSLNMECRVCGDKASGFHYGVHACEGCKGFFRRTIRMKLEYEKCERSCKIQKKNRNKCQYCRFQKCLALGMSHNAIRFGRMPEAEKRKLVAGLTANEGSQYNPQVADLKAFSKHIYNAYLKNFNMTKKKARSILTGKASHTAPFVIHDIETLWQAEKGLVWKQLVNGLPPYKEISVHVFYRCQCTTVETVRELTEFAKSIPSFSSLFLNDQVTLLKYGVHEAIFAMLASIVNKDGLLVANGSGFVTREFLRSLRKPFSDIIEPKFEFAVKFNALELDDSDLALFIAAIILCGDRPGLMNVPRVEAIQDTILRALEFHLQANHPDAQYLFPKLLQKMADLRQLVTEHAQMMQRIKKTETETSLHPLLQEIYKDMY
Vitamin D3 receptor (Homo sapiens), sequence (P11473 whole entry, looked up): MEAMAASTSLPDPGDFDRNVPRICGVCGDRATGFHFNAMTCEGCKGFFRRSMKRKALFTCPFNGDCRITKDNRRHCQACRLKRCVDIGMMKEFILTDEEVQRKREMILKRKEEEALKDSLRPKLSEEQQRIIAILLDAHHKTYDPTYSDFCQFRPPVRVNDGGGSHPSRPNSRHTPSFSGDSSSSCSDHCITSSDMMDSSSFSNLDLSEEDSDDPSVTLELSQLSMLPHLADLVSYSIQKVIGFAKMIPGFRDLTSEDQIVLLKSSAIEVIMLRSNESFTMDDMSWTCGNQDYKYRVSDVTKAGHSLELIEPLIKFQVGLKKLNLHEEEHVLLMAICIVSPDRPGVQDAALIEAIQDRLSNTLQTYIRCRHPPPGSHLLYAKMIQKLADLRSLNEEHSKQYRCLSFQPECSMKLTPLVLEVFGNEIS

C=CCOCC(O)CCl (centres undefined)
not listed: [16] | [17] | [18] | [19]
inactive: all other assays above

NS(=O)(=O)c1ccccc1OC(F)(F)F
not listed: [4] | [8]
inactive: all other assays above

Cc1cccc(C(=O)O)c1[N+](=O)[O-]
not listed: [7] | [16] | [18]
inactive: all other assays above

NS(=O)(=O)c1ccc(Cl)c(S(N)(=O)=O)c1
not listed: [2] | [4] | [8] | [16] | [18]
inactive: all other assays above

CCCCOC(=O)C(=O)OCCCC
not listed: [6] | [7] | [8]
inactive: all other assays above

CCCCCCCCCOCC1CO1 (centres undefined)
not listed: [16] | [17] | [18]
inactive: all other assays above

CCCOCCOCCOCCO
not listed: [7] | [13] | [17]
inactive: all other assays above

CCCCCCCC[Si](OCC)(OCC)OCC
not listed: [8] | [13] | [16] | [17] | [18]
inactive: all other assays above

COC(OC)C(C)c1ccccc1 (centres undefined)
not listed: [6] | [16] | [18] | [19]
inactive: all other assays above

O=S(=O)(O)SSS(=O)(=O)O
not listed: [6] | [7] | [16] | [17] | [18]
inactive: all other assays above

CC(C)SCc1ccco1
not listed: [5] | [6] | [7] | [16] | [18] | [19]
inactive: all other assays above

COCCOCCOCCOC
not listed: [2] | [4] | [17]
inactive: all other assays above

Cc1nc(C)nc(N2C[C@@H](C)N(c3ccnc([C@@H](C)O)n3)[C@@H](C)C2)n1
not listed: [2] | [4]
inactive: all other assays above

CC(=O)N1CCN(c2ccc(O)cc2)CC1
not listed: [2] | [4] | [6] | [16] | [18]
inactive: all other assays above

SCCSCCS
not listed: [7] | [10] | [13] | [17]
inactive: all other assays above

O=S(=O)(O)c1cc(O)ccc1O
not listed: [16] | [17] | [18]
inactive: all other assays above

CCCCCCCCCCCCCC(=O)OC
not listed: [7] | [13] | [16] | [18]
inactive: all other assays above

Source: PubChem BioAssay (Tox21)
